Compound activity from PubChem BioAssay.
An excerpt weighted towards active compounds, which were near 21% of everything screened.
DT40 TDP1 no CPT = qHTS for Inhibitors of human tyrosyl-DNA phosphodiesterase 1 (TDP1): qHTS in cells in absence of CPT; DT40 Tdp1-/- hTDP1 cells, no CPT, ATP luminescence, 48 h; Potency, µM (series often up to 46.2 µM), inactives show at the top dose activity change, negative = growth inhibition, most hits filed as inhibitors; 420,000 tested, 15% active; AID 686978, 2013; note: potency is the fitted concentration of half-maximal effect; % is set by controls: 0 for no effect and ±100 for the full control effect; nearly all actives have a fitted effect of over 55% in size
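No-CPT arm: Tdp1-/-;hTDP1 DT40 cells (400/well) plus compounds, incubated ≥48 hr at 37 °C. Readout CellTiter-Glo luminescence.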
IL1B secr inh = inhibitors of inflammasome signaling (IL-1 beta secretion); THP-1 LPS/ATP IL-1B secretion, AlphaLISA, 16 h; active compounds read low; activity change, % at 57.5 µM; 360,000 tested, 4.7% active; in the data active = activity change below about -50%; inconclusive = mostly about -30% to -49%; note: % is set by controls: 0 for no effect and ±100 for the full control effect
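THP-1 cells pretreated 1 hr with compounds (up to 57.5 uM final), then stimulated with LPS (250 ng/mL final) plus ATP (1.25 mM final); secreted IL-1B measured by AlphaLISA after 16 hr, decreased signal indicating inhibition.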
TDP1 cell CPT = DT40-hTDP1 cell growth loss with CPT; Potency, µM (titrated, usually from 46.2 µM), inactives show at the highest dose activity change, negative = growth inhibition, hits mostly inhibitors; chicken DT40 Tdp1-/-;hTDP1 cells + 20 nM CPT, ATP luminescence, 48 h; AID 686979; 420,000 tested, 12% active; note: potency is the fitted concentration of half-maximal effect; % is set by controls: 0 for no effect and ±100 for the full control effect; nearly all actives have a fitted effect of over 55% in size
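Cell growth measured by CellTiter-Glo luminescence after a minimum 48 h, 37 C compound exposure with 20 nM CPT in Tdp1-knockout DT40 cells stably expressing hTDP1, seeded 400/well; qHTS titration format.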
D3 antag = antagonists of human D3 dopamine receptor | D3R cells, DiscoveRx beta-arrestin luminescence, antagonist mode; active compounds read low | max response, negative = inhibition, % | AID 652054 | P35462 | 360,000 tested, 2.5% active; in the data active = max response below about -50%; inconclusive = no clear call, values can overlap the other calls; note: % is set by controls: 0 for no effect and ±100 for the full control effect
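Cells plated overnight at 1500 cells/well, then exposed to library compounds with dopamine controls for 90 minutes at 37 degrees C. DiscoveRx reagent added for 30–60 minutes at room temperature; luminescence read, quantitative HTS format.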
DRD3 agonist = D3 dopamine receptor (human) agonism. P35462. AID 652048. max activation, %. 410,000 tested, 0.58% active. D3R DiscoveRx beta-arrestin cells, luminescence, 90 min; in the data active = max activation above about 30%; note: 0% is about no effect
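Agonist mode: compounds and dopamine controls were applied to plated cells for 90 min at 37 degrees C after an overnight attachment at 1500 cells/well. Luminescent read-out followed 30 - 60 minutes at room temperature with DiscoveRx detection reagent.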
ClpP mod = qHTS Assay for Activators of ClpP. purified B. subtilis ClpP, FRET peptide cleavage, 20 min. Potency, µM (series often up to 57.5 µM), for the others: at the highest dose activity change, negative = active. 340,000 tested, 1.9% active. AID 651965, 2013; active = well fitted falling curve with a large enough effect; inconclusive = small, poorly fitted or top-dose-only effect; inactive = no such curve, though single readings can be large or run the other way; note: potency is the fitted concentration of half-maximal effect; the source files actives as falling curves though it sought activators and does not explain the sign; nearly all actives have a fitted effect of over 65% in size
Target sequence (P80244 whole entry, looked up): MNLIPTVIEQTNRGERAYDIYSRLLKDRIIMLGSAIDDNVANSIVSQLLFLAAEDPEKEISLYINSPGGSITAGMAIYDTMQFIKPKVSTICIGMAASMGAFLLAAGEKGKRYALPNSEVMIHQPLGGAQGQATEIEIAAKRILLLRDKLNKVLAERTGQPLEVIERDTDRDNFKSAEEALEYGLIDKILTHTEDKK
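Buffer: 100 mM Tris/HCl pH8, 100 mM KCl, 0.05% low protease BSA, 2.5% glycerol, 0.01% Tween-20. ClpP 10 microg/mL final; 20 min RT; delta FRET normalized to ADEP and DMSO controls.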
The depositor's hits bear a star; ? = inconclusive; nt = no result given. Unless noted, calls come from the whole dose curve; as a rule, active = well fitted inhibition curve with a large enough effect; inconclusive = small, poorly fitted or top-dose-only effect; inactive = flat fitted curve, though single readings scatter.

SMILES	DT40 TDP1 no CPT	IL1B secr inh	TDP1 cell CPT	D3 antag	DRD3 agonist	ClpP mod
C[n+]1ccc(/C=C/c2ccccc2O)c2ccccc21	?	-56.3*	?	-7.4	-3.7	nt
O=C(NCc1ccc2c(c1)OCO2)c1ccc(Br)cc1	-19.9%	-3.1	0.4%	-15.5	47.0*	-0.4%
CC(=O)N1CCN(c2ccc(NC(=O)c3ccc(Cl)cc3)cc2)CC1	-17.9%	-2.6	4.5%	25.7	2.8	-1.8%
N#Cc1ccc(S(=O)(=O)N2CCN(Cc3cccs3)CC2)cc1	?	2.0	?	-9.4	-2.1	0.2%
O=[N+]([O-])c1cnc2ccccc2c1	-3.8%	18.9	6.4%	-15.9	-23.8	0.2%
COc1ccc(C2c3cc(OC)c(OC)cc3CC(=O)N2c2cccc(C#N)c2)cc1 (configuration not stated)	?	nt	?	nt	-17.0	0.1%
COc1ccccc1CNC(=O)COC(=O)c1nc(Cl)ccc1Cl	-4.1%	9.4	-1.7%	-4.2	2.4	-2.6%
O=C(/C=C/c1ccccc1)N1c2ccccc2Sc2ccc(C(F)(F)F)cc21	-8.3%	-0.5	-8.5%	8.5	-2.1	-2.7%
COC(=O)C1CCN(c2nc3ccccc3nc2C(C#N)C(=O)OCC(C)C)CC1 (configuration not stated)	11.6µM*	-4.3	23.1µM*	-17.6	-7.4	4.1%
COc1ccc(NC(=O)c2c(NCc3ccc(C)o3)sc3c2CCC(C)C3)c(OC)c1 (configuration not stated)	?	nt	20.6µM*	nt	-3.9	-1.4%
CCOC(=O)c1c(C)oc2ccc(OCc3cc(C(=O)OC)oc3C)cc12	13µM*	-17.0	18.4µM*	38.5	32.9*	-7.4%
CC(=O)c1ccc(N2C(=O)N(CC(=O)c3ccc(C)cc3)c3ccccc3S2(=O)=O)cc1	23.1µM*	nt	?	nt	-7.4	0.1%
Cc1cccc(OCCOCCSc2ncccn2)c1	-29.6%	23.7	-9.7%	1.6	-1.8	-0.8%
Cc1cc2nc(-c3ccc(Cl)cc3)cc(C(F)(F)F)n2n1	-24.2%	nt	-29.0%	nt	2.8	0.5%
O=C(CC1SC(=Nc2ccccc2)N(Cc2ccccn2)C1=O)Nc1ccc(Br)cc1 (configuration not stated)	10.3µM*	?	16.4µM*	-8.3	2.4	34.6%
Cc1cccc(C)c1OCC(O)CNC(C)c1ccccc1 (configuration not stated)	5.17µM*	?	3.66µM*	-25.1	-22.8	-3.0%
CN1C[C@@H]2C(c3ccccc3)C3(c4ccc(C#N)cc4)CC2(C3)[C@H]1c1ccccc1 (some centres not stated)	?	7.4	?	-6.4	-21.4	-1.7%
Cc1cccc(N(C(=O)c2csnn2)C(C(=O)NC2CCCCC2)c2ccccn2)c1C (configuration not stated)	-17.7%	-17.6	0.7%	3.2	-3.8	nt
O=C(NC(=S)NC1CCSC1=O)c1cccs1 (configuration not stated)	29.1µM*	-15.4	-3.5%	-1.3	-7.7	-5.1%
C/C(=N\Nc1nc2c(s1)CCCC2)c1ccc(Cl)cc1	8.2µM*	-55.5*	13µM*	4.3	-1.7	?
Cc1cccc(N(Cc2ccccc2)C(=O)CCl)c1	?	-6.4	2.31µM*	-12.1	-5.2	nt
CSc1ccccc1NC(=O)CN(C)C(=O)Cc1c(F)cccc1Cl	-27.5%	-3.0	0.5%	3.3	11.1	nt
CN(c1ccc(OCC(=O)NC2CCC(O)CC2)cc1)S(=O)(=O)c1ccc(Cl)cc1 (configuration not stated)	13µM*	10.6	?	3.3	2.8	nt
Cn1cc([C@@H]2C[C@H]3CN(Cc4cccc(Cl)c4)C(=O)[C@]34CCCN24)c2ccccc21	?	0.0	?	-18.2	2.4	-2.9%
COc1ccc(Cc2cnc(N)nc2N)cc1OC	?	nt	?	nt	3.0	0.8%
